TDP1 cell noCPT – qHTS for Inhibitors of human tyrosyl-DNA phosphodiesterase 1 (TDP1): qHTS in cells in absence of CPT; DT40 Tdp1-/- hTDP1 cells, no CPT, ATP luminescence, 48 h; Potency, µM (top dose mostly 46.2 µM), for inactives: at the top dose activity change, negative = growth inhibition, usual class: inhibitors; actives 15% (n = 420,000); AID 686978, 2013; further: nearly all actives have a fitted effect of over 55% in size
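No-CPT arm: Tdp1-/-;hTDP1 DT40 cells (400/well) plus compounds, incubated ≥48 hr at 37 °C. Readout CellTiter-Glo luminescence.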
RORg inh – qHTS for inhibitors of ROR gamma transcriptional activity; Drosophila S2 Gal4-RORgamma UAS-luciferase reporter, 20 h; Nuclear receptor ROR-gamma (Mus musculus), P51450; actives 5.4% (n = 310,000); Potency, µM (highest dose often 53.6 µM), for the others: at the top dose activity change, negative = inhibition, hits mostly inhibitors; further: nearly all actives have a fitted effect of over 60% in size
Target sequence (P51450 whole entry, looked up, the tested form may be a part): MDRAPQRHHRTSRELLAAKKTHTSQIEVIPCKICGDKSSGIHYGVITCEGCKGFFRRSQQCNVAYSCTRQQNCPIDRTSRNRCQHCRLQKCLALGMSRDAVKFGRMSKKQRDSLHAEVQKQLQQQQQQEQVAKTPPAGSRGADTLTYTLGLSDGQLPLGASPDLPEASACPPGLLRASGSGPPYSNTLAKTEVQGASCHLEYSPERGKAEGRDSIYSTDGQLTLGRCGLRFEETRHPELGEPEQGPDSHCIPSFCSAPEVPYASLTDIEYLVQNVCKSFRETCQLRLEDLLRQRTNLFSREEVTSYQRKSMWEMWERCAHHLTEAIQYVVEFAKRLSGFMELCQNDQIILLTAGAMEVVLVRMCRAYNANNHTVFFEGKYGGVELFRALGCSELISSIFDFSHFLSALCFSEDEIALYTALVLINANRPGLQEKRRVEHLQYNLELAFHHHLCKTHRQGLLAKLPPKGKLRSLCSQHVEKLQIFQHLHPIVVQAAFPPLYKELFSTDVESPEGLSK
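A Gal4/UAS one-hybrid system in insect cells: metallothionein-promoter Gal4–ROR gamma fusion plus Photinus luciferase reporter. Copper sulfate 700 uM final, 20 hr ambient incubation, luminescent detection after 10 min with reagent.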
TDP1 block – qHTS Assay for Inhibitors of Tyrosyl-DNA Phosphodiesterase (TDP1) | Tyrosyl-DNA phosphodiesterase 1 (Homo sapiens), Q9NUW8 | recombinant TDP1, AlphaScreen DNA substrate cleavage | Potency, µM (doses to about 130 µM), for the others: at the top dose activity change, negative = inhibition, most hits filed as inhibitors | actives 0.28% (n = 350,000) | AID 485290, 2010; further: nearly all actives have a fitted effect of over 40% in size
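Compounds were preincubated with Tdp1 (1 nM final) for 15 min at room temperature before substrate (15 nM final) started a 5 min reaction; beads (10 ug/ml final) were then added for 10 min before AlphaScreen detection.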
DT40 TDP1 CPT – qHTS for Inhibitors of human tyrosyl-DNA phosphodiesterase 1 (TDP1): qHTS in cells in presence of CPT; actives 12% (n = 420,000); chicken DT40 Tdp1-/-;hTDP1 cells + 20 nM CPT, ATP luminescence, 48 h; Potency, µM (highest dose often 46.2 µM), for the others: at the top dose activity change, negative = growth inhibition, most hits filed as inhibitors; further: nearly all actives have a fitted effect of over 55% in size
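Chicken DT40 Tdp1-/- cells complemented with human TDP1, 400 cells/well, exposed to compounds plus 20 nM camptothecin for at least 48 h at 37 C; viability read as ATP content by CellTiter-Glo luminescence.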
Gal4-VP16 FLuc – VP16 counterscreen qHTS for inhibitors of ROR gamma transcriptional activity; actives 3.5% (n = 310,000); AID 2546, 2010; Potency, µM (doses to about 53.6 µM), for the others: top-dose activity, negative = inhibition, actives largely listed as inhibitors; Drosophila S2 Gal4-VP16 UAS-luciferase, luminescence, 20 h;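 further: Gal4-VP16 expression switched on by copper sulfate through the metallothionein promoter; nearly all actives have a fitted effect of over 50% in size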
Starred values were filed as active, the others as inactive; ? = inconclusive; nt = not tested or not shown; [ ] = remark or other dose. In the library only some 19% were active in any assay of this set; here they are far more common. The call rests on the fitted dose curve; in most records, active means well fitted curve in the direction sought with a large enough effect; inconclusive means small, poorly fitted or top-dose-only effect, or another doubt; inactive means no such curve, though single readings can be large; an effect the other way counts as inactive or inconclusive. On the % scale 0 is the no-effect control and ±100 the full control effect; potency means the concentration at half of the fitted maximal effect.

SMILES	TDP1 cell noCPT	RORg inh	TDP1 block	DT40 TDP1 CPT	Gal4-VP16 FLuc
CCN(CC(=O)Nc1ccc2c(c1)OCCO2)c1nc(-c2cccnc2)nc2ccccc12	23µM*	40%	8%	?	-26%
COc1ccc(-c2noc(CCC(=O)NC3CCCC3)n2)cc1	?	12%	8%	-26%	-6%
CCc1c(C)c2ccc(O)c(CN3CCN(c4ccc(OC)cc4)CC3)c2oc1=O	?	nt	0%	?	nt
COc1ccc(NC(=S)NCCc2ccccc2)c(C)c1	-20%	6.3µM*	1%[56.1 µM]	-16%	4µM*
Cc1ccc(SCCN2CCC(C(C)(C)C)CCC2=O)cc1 (centres undefined)	?	?	nt	9.2µM*	19%
COc1ccc(NC2=NC(=S)N(c3cccc(C)c3)C23CCCCC3)cc1	?	2µM*	1%	?	?
COCCn1c(C)cc(C(=O)COC(=O)c2ccc3ncsc3c2)c1C	15µM*	?	3%	13µM*	1%
CCOc1ccc(CN2CCN(C3CCC3)CC2CCO)cc1 (centres undefined)	-2%	16%[1.91 µM]	nt	24%	-11%
COc1ccc(CCN(C)c2ccc(S(=O)(=O)N3CCCC3)cc2[N+](=O)[O-])cc1OC	12µM*	35%	3%	16µM*	-7%
Cc1cccc(-n2c(-c3ccco3)n[nH]c2=S)c1	-27%	11µM*	3%	-8%	?
CCOc1ccc(CCNCc2c(C(=O)O)n(Cc3ccc(C)cc3)c3cc(OC)ccc23)cc1	18µM*	nt	0%	?	nt
COc1ccc2cc(C(=O)C3CCCN(C(=O)c4cncs4)C3)ccc2c1 (centres undefined)	12µM*	23%	5%	18µM*	1%
O=S(=O)(NCCc1csc(-c2cccnc2)n1)c1ccc(F)cc1	-11%	0%	6%	3%	-1%
O=C(Nc1cccc(S(=O)(=O)NC2=NCCCCC2)c1)c1cccnc1Cl	15%	-13%	3%	-18%	-4%
Cc1ccccc1NC(=O)C1CCN(C(=O)N2CCOc3ccccc32)CC1	-19%	-10%	nt	-23%	-7%
COc1ccccc1C(=O)NC(=O)Nc1ccc(-n2nc(C(F)(F)F)cc2C(F)(F)F)cc1	15µM*	nt	-2%	?	nt
CCCCn1c(-c2ccoc2C)n[nH]c1=S	-12%	3%	7%	-19%	-2%
Cc1cccc(OCC(=O)N(Cc2cccs2)c2ccc(Cl)cc2)c1C	?	nt	-13%	?	nt
CN(c1ccc(F)cc1)S(=O)(=O)c1ccc(Cl)c(C(=O)NCC2(N3CCOCC3)CCCCC2)c1	7.3µM*	nt	nt	7.3µM*	nt
Cn1c(NCCc2ccncc2)nc2cc(-c3ccccc3)sc2c1=O	?	nt	nt	26µM*	nt
Nc1ccc(S(=O)(=O)N2CCN(S(=O)(=O)c3ccc4c(c3)OCCO4)CC2)cc1	nt	nt	0%	nt	nt
CC1CCN(C(c2nnnn2CCc2ccccc2)C(C)C)CC1 (centres undefined)	18µM*	7%	5%	?	-4%
CCN(CC)S(=O)(=O)N1CCC(C(=O)NCc2ccco2)CC1	-36%	8%	3%	-1%	6%
CC(=O)Nc1ccc(NC(=O)c2ccc(S(=O)(=O)N(C)c3ccccc3)cc2)cc1	?	nt	-3%[56.1 µM]	?	nt
Cc1ccc(CSc2nnc(-c3cccc4ccccc34)o2)cc1	nt	nt	45µM*	nt	nt
SMILES	TDP1 cell noCPT	RORg inh	TDP1 block	DT40 TDP1 CPT	Gal4-VP16 FLuc
CN(C1CCCCC1)S(=O)(=O)c1cccc(C#N)c1	?	4%	-7%	-9%	10%
O=C(NC1CCCCC1)N(CCO)Cc1cc2cc3c(cc2[nH]c1=O)OCCO3	?	11%	1%	?	7%
CSc1ccc2cc(CNCc3ccccc3F)c(N3CCCC(CO)C3)nc2c1 (centres undefined)	-12%	nt	nt	-6%[9.04 µM]	nt
Cc1cccc(NC(=O)c2cn(-c3ccccc3)nc2-c2ccccc2)c1	16µM*	?	1%	?	-4%
CC(C)(C)OC(=O)N1CCC(c2c(C(=O)NCCN3CCCC3)cnn2-c2ccc(Cl)cc2)CC1	23µM*	nt	2%	?	nt
COc1ccc(-c2ccnc(-n3ncc(C(=O)NCc4cccnc4)c3C3CC3)n2)cc1F	16µM*	nt	nt	-9%[9.04 µM]	nt
COc1ccc2c(c1OC)C(=O)OC2Nc1nc(-c2ccc(-c3ccccc3)cc2)cs1 (centres undefined)	-23%	-8%	2%	-23%	-18%
Cc1cc(C(O)c2ncc(-c3ccccc3)[nH]2)ccc1F (centres undefined)	?	nt	nt	16µM*	nt
Cc1ccc(-c2nc3cc(N)ccc3o2)cc1	-2%	?	-3%	-11%	?
COC(=O)c1ccc(NC(=S)N2CCN(Cc3ccccc3)CC2)cc1	-5%	3%	8%	-20%	?
Cc1onc(-c2ccccc2)c1C(=O)NC(=S)NNC(=O)c1ccc(O)cc1	13µM*	-5%	8%	?	-8%
C=C1CCN(C(Cc2ccccc2)C(=O)NCc2ccc(Cl)cc2)S(=O)(=O)c2ccccc21 (centres undefined)	nt	11%	7%	nt	1%
O=C(CN1CC[n+]2c(-c3cccs3)csc21)c1ccc(Br)cc1	3.7µM*	?	10%	1.8µM*	-9%
Nc1nc(SCC(=O)c2ccc(Cl)cc2)c2ncn(C3OC(CO)C(O)C3O)c2n1 (centres undefined)	?	nt	nt	-15%	nt
COc1ccc(-c2ncncc2-c2ccccc2)c(O)c1	-25%	-20%	nt	?	-2%
C=C1CC2C(=O)N(Cc3cc(OC)ccc3OC)C(C(=O)OCC)(C(=O)OCC)C1N2C(=O)OC(C)(C)C (centres undefined)	?	15%	7%	21µM*	2%
O=C1CS(=O)(=O)C2(C(=O)N(Cc3ccccc3Cl)c3ccccc32)N1c1ccc(F)cc1 (centres undefined)	16µM*	nt	6%	15µM*	nt
CC(=O)S[C@@H]1CC2=CC(=O)CC[C@]2(C)[C@H]2CC[C@@]3(C)[C@@H](CC[C@@]34CCC(=O)O4)[C@H]12	5.8µM*	nt	nt	7.3µM*	nt
S=c1[nH]nc(COc2ccccc2)n1/N=C/C=C/c1ccco1	-30%	-42%	nt	-9%	-4%
CCCCC(=O)Nc1ccc(NC(=O)c2cnccn2)cn1	2%	28%	0%	-5%	14%

Screening data deposited in PubChem BioAssay by National Center for Advancing Translational Sciences (NCATS).
